Measured values as given in the supplement of paper PMC6555819.

Tested on: RARa homodimer (NR concentration 270 nM)
Test: PBM binding z-score (relative to random genomic background probes); higher = stronger binding; sequences stand for … in GC…GCGATTGACAGCGTAGAATGAAGG
Outline: (§1)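 Custom Agilent 4×180K protein-binding microarrays carried double-stranded probes. Their 34-nt variable regions held direct-repeat seeds, single-nucleotide variants, half-site ablations and random human genomic background sequences. Arrays were incubated 1 h with ligand-free nuclear receptor dimers in PBS pH 7.4, 2% milk, 0.02% Triton X-100, 1 mM DTT, 0.2 mg/mL BSA and 0.4 mg/ml salmon testes DNA. Antibodies against each partner (one per run) detected binding, and scanned fluorescence was regression-normalized. Binding z-scores use random background probes as reference.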

Row | Sequence | PBM binding z-score
1 | ATCGAAAGGTCGACGAGGTGTGTATACACCGTTT | 0.322
2 | CCTACTGGGCCATTCAGAGGTCTTTGATCATATG | -0.345
3 | ATCGAAACGTCGAGGTGAGTATAGAGAAAGGGAA | -0.11
4 | CCCAGCAGGCCAGGGTCACTCAAGCATTTCGCTT | -0.754
5 | CTTCCAAGGTCAATGCTAGGTCAGTGAAAGCATT | 0.988
6 | GGTACGAGGGCATTCGAGTTGATAGCATGGCGAT | -0.0392
7 | TGTCAAAGTTCAAAGGTAACGTACGTATCCACAC | 1.11
8 | GGAACGAGAGCAAAGTTGATAGCATCTGTCGACG | -1.16
9 | GCTATTAGTTGAAAGGGCAACCAAATGATTCTCG | 0.766
10 | ATATGTAGGTTACAACCGGGTCATTCAGGCTATG | 0.487
11 | TCTTGTAGATCAACAGGGGGTTAAGAAAGATCGA | 0.939
12 | CCTACTGGGCCAAAAAGCTCATTGATGCCGATAA | -0.487
13 | AGTCAAAGTTCAGGACGAGTTAACGTAAAGCACG | 1.1
14 | TGAATGAGGTTAAAGATTAGGGAACGTGGCGTCG | 0.424
15 | CAAACTAGGTCCCGAAAGGTCAAAGTCGAATGAC | 1.91
16 | CCAAGTTGGTCAGGAGGTCACACACCGGATATGA | 0.729
17 | AGTCAAAGTTCAGGACGATGTAACGTAAAGCACG | 0.666
18 | GCAACGAGGGCAAAGTTGATAGCATCTGTCGACG | -0.122

Tested on: RARb:RXRa (NR concentration 270 nM, RXRa partner concentration 90 nM)
Test: as above
Outline: as §1

Row | Sequence | PBM binding z-score
19 | ATTCGGAGGACAAAGGTCAGAGCTACGCCAGTGA | 4.39
20 | GGAACGAGGGCAAGTTGATGGCAGAGTTTGATGG | 2.47
21 | AGTCAAAGTTCACTAGGTCACGTAAGATTCAGCT | 5.27
22 | TCTTGTAGATCAGGAGGTTAAGAAAGCTGGCCAA | 0.586
23 | TAGCCTAGGTCAGATCGGTCCAGTATACGCTATA | 2.78
24 | ATCTCTAGGTAACCAAGTTCAGGGAATGCCGAAC | 1.15
25 | TCGAGTAGGTTAGGGGCGTTCAGAATGGCGTCGA | 0.552
26 | TCATATAGGTAAACAGGGGAAAGTCCGTAAGTTA | 0.676
27 | ACTATTAGTTGAGACGAGGGCAACCTATAGGTTG | 0.936
28 | CCTACTGGGCCATCAGGCCATTGATATCAACGTT | 0.28
29 | TCTCGGAGCACACGAAGGTCAGAGCTTTCCAGAG | 2.39
30 | ATCTCTAGGTAACCAAGTTCAATGAATGCCGAAC | 1.43
31 | TGGATGAGGTTAAAGATCAGGGAACGTGGCGTCG | 2.37
32 | CTCGAAAGGTCGGTTGAGGTGCGTATACGGATAA | 2.92
33 | ATCGAAAGGTCGAGCTGAGTATAGAGAAAGGGAA | 3.94
34 | ACAGACATGTGAGTGAAGGTAACTCAGCTGGACG | -0.157
35 | CAAACTAGGTCACGGAAGGTCAAAGTCGAATGAC | 5.29
36 | TAGCATAGGTCATTGGGCCAGTATAGTACGCATC | 3.97
37 | AGTCAAAGTTCATCTAGGTAACGTATGATATGCT | 4.95
38 | AGAATGAGGTTAAGATGAGGGAAACAGAATACAT | 1.95

Row | Sequence | PBM binding z-score
39 | CCTCCAAGGTCAATGCTAGGTCAGTGAAAGCATT | 5.22
40 | TCGAGTAGGTTAGGGGCAGTCAGAATGGCGTCGA | 1.08
41 | ATCGAAAGGTCGACGAGGTGTGTATACACCGTTT | 3.74
42 | CCTACTGGGCCATTCAGAGGTCTTTGATCATATG | 0.306
43 | ATCGAAACGTCGAGGTGAGTATAGAGAAAGGGAA | 0.508
44 | CCCAGCAGGCCAGGGTCACTCAAGCATTTCGCTT | 2.62
45 | CTTCCAAGGTCAATGCTAGGTCAGTGAAAGCATT | 5.2
46 | GGTACGAGGGCATTCGAGTTGATAGCATGGCGAT | 1.95
47 | TGTCAAAGTTCAAAGGTAACGTACGTATCCACAC | 4.92
48 | GGAACGAGAGCAAAGTTGATAGCATCTGTCGACG | -0.296
49 | GCTATTAGTTGAAAGGGCAACCAAATGATTCTCG | 2.13
50 | ATATGTAGGTTACAACCGGGTCATTCAGGCTATG | 2.36
51 | TCTTGTAGATCAACAGGGGGTTAAGAAAGATCGA | 1.71
52 | CCTACTGGGCCAAAAAGCTCATTGATGCCGATAA | -0.356
53 | AGTCAAAGTTCAGGACGAGTTAACGTAAAGCACG | 4.21
54 | TGAATGAGGTTAAAGATTAGGGAACGTGGCGTCG | 1.97
55 | CAAACTAGGTCCCGAAAGGTCAAAGTCGAATGAC | 4.74
56 | CCAAGTTGGTCAGGAGGTCACACACCGGATATGA | 3.8
57 | AGTCAAAGTTCAGGACGATGTAACGTAAAGCACG | 4.17
58 | GCAACGAGGGCAAAGTTGATAGCATCTGTCGACG | 2.34
